Values joined by “and” are separate entries in the source; they are usually repeats but may differ in a detail not shown here. Equal values may be shown once. The whole screen tested about 5,500 compounds, of which about 2,000 (36%) were called active. About 18% were inconclusive and are not listed. Rule as the data show it: active = normalized growth mostly below about 0.91 (no sharp cut-off); inconclusive = no clear call, values can overlap the other calls; inactive = mostly above about 0.92. The list shows a part of the results.
Assay: chemical genetic growth profiling, strain panel (AID 1159580);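 also: tested at 20 µM; growth read once vehicle control cultures reached saturation at 30 °C; 1 = growth at the plate median or of vehicle wells; lower values mean less growth of the strain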
Conditions: S. cerevisiae deletion strains, growth OD

Measured: normalized growth

O=C(O)c1cccnc1C(=O)O
inactive: locus YAL013W, strain DEP1, hits give low values 1.01 and 1.02 | locus YAL021C, strain ccr4, hits give low values 1.02 | locus YAL026C, strain drs2, hits give low values 1 | locus YAL030W, strain snc1, hits give low values 0.999 | locus YAL040C, strain CLN3, hits give low values 1.05 | locus YBL061C, strain skt5, hits give low values 1 | locus YBR009C, strain hhf1, hits give low values 1.03 | locus YBR021W, strain FUR4, hits give low values 1.03 | locus YBR023C, strain chs3, hits give low values 0.996 | locus YBR171W, strain sec66, hits give low values 0.992 | locus YBR229C, strain ROT2, hits give low values 1.03 | locus YBR231C, strain swc5, hits give low values 1.04 | locus YBR279W, strain paf1, hits give low values 0.998 | locus YCL011C, strain gbp2, hits give low values 1.02 | locus YCL016C, strain dcc1, hits give low values 1.01 | locus YCL029C, strain bik1, hits give low values 0.991 | locus YCL061C, strain MRC1 (second series), hits give low values 1 | locus YCL069W, strain vba3, hits give low values 1 | locus YCR088W, strain abp1, hits give low values 0.99 | locus YDL005C, strain med2, hits give low values 0.98 | locus YDL035C, strain GPR1, hits give low values 1.03 | locus YDL040C, strain nat1, hits give low values 0.985 | locus YDL074C, strain BRE1, hits give low values 1.07 | locus YDL101C, strain DUN1, hits give low values 1.04 | locus YDL134C, strain PPH21, hits give low values 1.03 | locus YDL185W, strain tfp1, hits give low values 0.976 | locus YDL192W, strain arf1, hits give low values 1 | locus YDR001C, strain nth1, hits give low values 0.99 | locus YDR069C, strain doa4, hits give low values 1 | locus YDR101C, strain arx1, hits give low values 0.997 | locus YDR137W, strain rgp1, hits give low values 1.01 | locus YDR150W, strain NUM1, hits give low values 1.02 | locus YDR159W, strain sac3, hits give low values 0.986 | locus YDR162C, strain NBP2, hits give low values 1.02 | locus YDR195W, strain ref2 1.05 | locus YDR297W, strain sur2, hits give low values 1 | locus YDR318W, strain mcm21, hits give low values 0.997 | locus YDR334W, strain swr1, hits give low values 0.979 | locus YDR335W, strain msn5, hits give low values 1 | locus YDR363W, strain ESC2, hits give low values 1.04 | locus YDR388W, hits give low values 0.986 | locus YDR392W, strain spt3, hits give low values 0.984 | locus YDR502C, strain sam2, hits give low values 1.01 | locus YEL003W, strain gim4, hits give low values 0.995 | locus YEL037C, strain rad23, hits give low values 0.989 | locus YEL061C, strain CIN8 (second series), hits give low values 0.979 | locus YEL061C, strain CIN8, hits give low values 1.02 | locus YER002W, strain NOP16, hits give low values 0.994 | locus YER015W, strain faa2, hits give low values 1.01 | locus YER016W, strain bim1, hits give low values 0.967 | locus YER110C, hits give low values 1 | locus YER111C, strain swi4, hits give low values 0.986 | locus YER155C, strain BEM2 (second series), hits give low values 1.05 | locus YER155C, strain BEM2, hits give low values 1.01 | locus YER167W, strain BCK2, hits give low values 1.02 | locus YFR010W, strain ubp6, hits give low values 1.03 | locus YGL078C, strain dbp3, hits give low values 0.983 | locus YGL086W, strain mad1, hits give low values 1.01 | locus YGL167C, strain pmr1, hits give low values 1 | locus YGL173C, strain kem1, hits give low values 1 | locus YGL227W, strain vid30, hits give low values 0.972 | locus YGL240W, strain doc1, hits give low values 1.01 | locus YGL248W, strain PDE1, hits give low values 1.03 | locus YGL253W, strain hxk2, hits give low values 1.01 | locus YGR078C, strain PAC10, hits give low values 1.01 | locus YGR135W, strain pre9, hits give low values 1.01 | locus YGR229C, strain SMI1, hits give low values 1.04 | locus YGR252W, strain gcn5, hits give low values 0.938 | locus YHR013C, strain ard1, hits give low values 1 | locus YHR027C, strain rpn1, hits give low values 1.02 | locus YHR030C, strain SLT2, hits give low values 1.02 and 0.992 | locus YHR079C, strain IRE1 (second series), hits give low values 0.981 | locus YHR079C, strain IRE1, hits give low values 1 | locus YHR094C, strain hxt1, hits give low values 0.983 | locus YHR129C, strain ARP1, hits give low values 1.01 | locus YHR142W, strain chs7, hits give low values 1.02 | locus YHR200W, strain rpn10, hits give low values 0.984 | locus YIL066C, strain RNR3, hits give low values 1.05 | locus YIL073C, strain SPO22, hits give low values 1.01 | locus YIL125W, strain kgd1, hits give low values 0.971 | locus YIR030C, strain dcg1, hits give low values 0.998 | locus YJL092W, strain hpr5, hits give low values 0.99 | locus YJL095W, strain BCK1 (second series), hits give low values 1.01 | locus YJL095W, strain BCK1, hits give low values 1.07 and 0.998 | locus YJL115W, strain asf1, hits give low values 0.984 | locus YJL129C, strain trk1, hits give low values 0.986 | locus YJL134W, strain LCB3, hits give low values 1.01 | locus YJL154C, strain vps35, hits give low values 0.998 | locus YJL164C, strain tpk1, hits give low values 1.03 | locus YJL166W, strain qcr8, hits give low values 1.03 | locus YJL168C, strain set2, hits give low values 0.978 | locus YJL187C, strain SWE1 (second series), hits give low values 1.05 | locus YJL187C, strain SWE1, hits give low values 1 | locus YJR043C, strain POL32, hits give low values 1.02

— PubChem BioAssay AID1159580 (chemical genetic matrix, 2015)
